Shown are actives, neighbours in structure and some others; about 8.9% of the full set was active somewhere.
KB-3-1 cytotox: qHTS assay for MDR1-selective chemotherapeutics: Primary screen using the parental adenocarcinoma cell KB-3-1; KB-3-1 viability, CellTiter-Glo ATP luminescence, 72 h; Potency, µM (highest dose often 46.1 µM), hits mostly cytotoxic; hit rate 1.4% among 400,000; further: potency means the concentration at half of the fitted maximal effect; on the % scale 0 is the no-effect control and ±100 the full control effect; nearly all actives have a fitted effect of over 60% in size
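Luminescent ATP read-out (CellTiter-Glo) measures survival of drug-naive KB-3-1 cells after 72 h compound exposure at 37 °C. Titration series was screened from lowest to highest concentration, with DMSO vehicle plates as background controls.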
MCF10A rerep: A quantitative high throughput screen for small molecules that induce DNA re-replication in MCF 10a normal breast cells | MCF 10A DNA re-replication, Hoechst nuclear intensity, 48 h | Potency, µM (top dose mostly 46.1 µM), for inactives: at the highest dose activity, positive = re-replication, usual class: activators | hit rate 2.9% among 350,000 | AID 624296, 2012; further: potency means the concentration at half of the fitted maximal effect; % of control where 0% means no effect; nearly all actives have a fitted effect of over 50% in size
DRD3 antagonist: qHTS of D3 Dopamine Receptor Antagonist: qHTS | D(3) dopamine receptor (Homo sapiens), P35462 | D3R cells, DiscoveRx beta-arrestin luminescence, antagonist mode; active compounds read low | max response, negative = inhibition, % | hit rate 2.5% among 360,000; in the data active means max response below about -50%; inconclusive means no clear call, values can overlap the other calls; further: on the % scale 0 is the no-effect control and ±100 the full control effect
Target sequence (P35462 whole entry, looked up): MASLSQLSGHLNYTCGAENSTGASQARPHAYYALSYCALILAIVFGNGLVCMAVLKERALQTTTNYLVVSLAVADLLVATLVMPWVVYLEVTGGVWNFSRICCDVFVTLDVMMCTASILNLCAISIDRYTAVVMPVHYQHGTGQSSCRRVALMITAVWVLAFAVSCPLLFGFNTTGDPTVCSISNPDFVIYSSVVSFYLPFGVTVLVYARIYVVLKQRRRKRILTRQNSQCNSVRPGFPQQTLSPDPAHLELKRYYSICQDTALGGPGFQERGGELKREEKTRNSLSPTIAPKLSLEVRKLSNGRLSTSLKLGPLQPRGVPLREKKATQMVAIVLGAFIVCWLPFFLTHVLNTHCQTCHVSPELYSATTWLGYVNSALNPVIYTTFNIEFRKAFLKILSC
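Cells expressing the human receptor were seeded at 1500 cells/well, incubated overnight at 37 degrees C in 5% CO2, then exposed to library compounds with dopamine controls for 90 minutes at 37 degrees C before luminescent detection.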
D3 ag: qHTS of D3 Dopamine Receptor Agonist: qHTS; D(3) dopamine receptor (Homo sapiens), P35462; D3R DiscoveRx beta-arrestin cells, luminescence, 90 min; max activation, %; hit rate 0.58% among 410,000; in the data active means max activation above about 30%; further: 0% is about no effect
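Cells at 1500/well, incubated overnight, then treated with pinned compounds (dopamine as control) for 90 min at 37 degrees C. DiscoveRx reagent added for 30 - 60 minutes at room temperature; luminescence read.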
KB-V1 MDR tox: qHTS assay for MDR1-selective chemotherapeutics: Primary screen using the drug-selected MDR subline cells KB-V1. AID 1347076, 2019. Potency, µM (top dose mostly 46.1 µM), usual class: cytotoxic. hit rate 3.4% among 400,000. KB-V1 MDR cells viability, CellTiter-Glo, 72 h; further: potency means the concentration at half of the fitted maximal effect; on the % scale 0 is the no-effect control and ±100 the full control effect; nearly all actives have a fitted effect of over 60% in size
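Readout: CellTiter-Glo luminescence, 10 min after addition. Cells: KB-V1 MDR subline, 72 h at 37 degrees C with compound. Analysis: corrected, normalized data fitted to concentration-effect curves.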
SW480 rerep: A quantitative high throughput screen for small molecules that induce DNA re-replication in SW480 colon adenocarcinoma cells. SW480 DNA re-replication, Hoechst DNA content imaging, 48 h. Potency, µM (doses to about 46.1 µM), for inactives: at the top dose re-replication activation, actives largely listed as activators. hit rate 1.8% among 340,000; further: potency means the concentration at half of the fitted maximal effect; % of control where 0% means no effect; nearly all actives have a fitted effect of over 55% in size
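Image-based DNA-content assay: after two days of treatment, nuclei were labelled with the DNA dye Hoechst and imaged, and hits were compounds raising the count of nuclei showing high fluorescence intensity.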
Numbers without * were called inactive; i = inactive; u = inconclusive; x = no result given. Unless noted, the call rests on the fitted dose curve; in most records, active means well fitted curve in the direction sought with a large enough effect; inconclusive means small, poorly fitted or top-dose-only effect, or another doubt; inactive means no such curve, though single readings can be large; an effect the other way counts as inactive or inconclusive.

SMILES	KB-3-1 cytotox	MCF10A rerep	DRD3 antagonist	D3 ag	KB-V1 MDR tox	SW480 rerep
Cc1ccc(-c2cc(-c3ccccc3Cl)c(C#N)c(N)n2)o1	i	u	-10	-3	i	u
c1ccc(-c2nnc3sc(CN4CCc5ccccc54)cn23)cc1	21µM*	-2%	6	9	u	0%
COc1ccc(N2CCN(C(=O)CCS(=O)(=O)c3cc4c(cc3Cl)NC(=O)CO4)CC2)cc1	i	x	x	-6	i	x
CCCCN(C)C(=O)c1ccc2c(c1)N(Cc1cccc(Cl)c1)C(=O)c1ccccc1S2=O (stereo not drawn)	x	x	x	0	x	x
Cc1cccc(N2CCN(S(=O)(=O)c3cc(-c4cc(C)no4)ccc3C)CC2C)c1 (stereo not drawn)	u	3.3µM*	-29	4	u	10µM*
O=C(NCc1ccccc1)c1ccc(CNS(=O)(=O)c2ccc(Br)cc2)cc1	i	x	x	-8	i	x
CC(C)Cc1nc(N2CCN(C(=O)c3ccco3)CC2)c(C#N)c2c1CCC2	u	21µM*	u	1	u	3%
CCOc1ccc(C(=O)NCC(=O)NCCSc2ccc(Br)cc2)cc1OCC	i	2%	u	-5	3.7µM*	-6%
O=c1cc(-c2ccccc2)nc2cc(-c3ccco3)[nH]n12	i	12%	9	0	i	1%
O=S(=O)(O)NC1CCCCC1	x	1%	x	0	x	-3%
Cn1c(=O)c2cc(NC(=S)NC3CCCCC3)ccc2n1-c1ccccc1	i	x	u	-11	i	x
CN1/C(=C\C(=O)CSc2nnc(NCc3ccccc3)s2)C(C)(C)c2ccccc21	i	18µM*	6	5	u	10%
CCCCCc1ccc(OCCCC[n+]2cccc(C)c2)c(CCCCC)c1	9.2µM*	u	-25	-12	i	u
COc1ccc(-c2sc(Nc3ccccc3)n[n+]2-c2ccc(F)cc2)cc1Br	i	3%	-2	-11	u	5%
O=C1c2cccc3c(N4CCCCC4)ccc(c23)C(=O)N1c1cccc(O)c1	u	12µM*	11	4	u	u
Cc1ccc(NC(=O)CCc2c(C)nc3ncnn3c2C)cc1Cl	i	x	x	-7	i	x
CC(=O)N1CCc2c(sc3nc(SCC(N)=O)n(-c4ccc(F)c(Cl)c4)c(=O)c23)C1	i	x	x	5	i	x
C=C[C@]1(C)C=C2C(=O)[C@@]3(O)OC(=O)[C@@]4(CCCC(C)(C)[C@H]34)[C@@]2(O)CC1	4.6µM*	x	-58*	-9	u	x
O=c1oc(Cl)c(Cl)c2ccccc12	i	0%	-74*	-36	i	-5%
CCN(c1ccc(OC)cc1)S(=O)(=O)c1ccc2c(c1)CCN2C(=O)CCC(=O)O	i	0%	u	0	i	u
CCOC(=O)CCSc1nc(-c2ccc3c(c2)OCO3)cc(C(F)(F)F)c1C#N	i	5%	-15	-10	i	-5%
CCN(CC1COc2ccccc2O1)S(=O)(=O)c1ccc(C)cc1 (stereo not drawn)	i	22%	-21	-3	23µM*	15%
CCOC(=O)[C@H](CCc1ccccc1)N[C@@H](C)C(=O)N1CCC[C@H]1C(=O)O	i	-7%	0	-9	i	u
Oc1ccccc1N=Nc1nc(-c2ccccc2)c(-c2ccccc2)[nH]1	i	u	-72*	-37	0.92µM*	u

Source: PubChem
